The source of these data is PubChem BioAssay.

The nature of assay [1]: optical density shifts of acrAB sulA E. coli – strain DRC41, OD650, 48 h, E. coli filamentation inducer project, primary screen (AID 1152).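 Further: E. coli MC1000 strain DRC41 lacking acrAB efflux pump and sulA.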 To be noted: higher = more signal, called active from +8 up or from −8 down.
The nature of assay [2]: probe aLefty1 binding on compound microarray – biochemical, small-molecule microarray, 635/667 nm fluorescence, primary screen (AID 1153).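 Further: score merges spot fluorescence with signal-to-noise ratio from the scanned slide images.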 To be noted: higher = more signal.
Assay [3] can be described thus: plasmodial surface anion channel blockers, osmotic lysis – cell-based, P. falciparum Indochina, OD700, 1 h, primary screen (AID 1154). To be noted: P. falciparum Indochina infected RBC osmotic lysis, higher = more signal, called active from +8 up or from −8 down.
A short description of assay [4]: plasmodial surface anion channel blockers, osmotic lysis – cell-based, P. falciparum Indochina, OD700, 2 h, primary screen (AID 1155).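 Further: lysis reports solute entry through the parasite surface anion channel PSAC.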 The following applies: P. falciparum Indochina infected erythrocytes, higher = more signal, called active from +8 up or from −8 down.
Assay [5] in a line: changes in parasitized red cell lysis, either direction – P. falciparum Indochina, OD700, 3 h, PSAC antagonist project, primary screen (AID 1156). To be noted: P. falciparum-infected erythrocytes, osmotic lysis, higher = more signal, called active from +8 up or from −8 down.
Assay [6] is described as follows: plasmodial surface anion channel blockers, osmotic lysis – cell-based, P. falciparum Indochina, OD700, 18 h, primary screen (AID 1157). The following applies: P. falciparum Indochina infected erythrocytes, osmotic lysis OD700, 18 h; higher = more signal, called active from +8 up or from −8 down.
A short description of assay [7]: S6 kinase pathway phospho-S6 level changes – cell-based, A549, cytoblot, luminescence, serum-stimulated, primary screen (AID 1158).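 Further: serum-stimulated A549 lung adenocarcinoma cells; signal is phosphorylated S6 detected by cytoblot immunostaining with HRP secondary.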 The following applies: 5 h, higher = more signal.
Assay [8] concerns the target NADPH oxidase 2 (Homo sapiens) (UniProt P04839). Description: compounds shifting NOX2 Amplex Red fluorescence – cell-based, HEK293-NOX2, PMA-stimulated, NOX inhibitor project, primary screen (AID 1159). Further: test concentration not given here. The following applies: 45 min, higher = more signal, called active from +8 up or from −8 down.
Assay [9] deals with NADPH oxidase 4 (Homo sapiens) (UniProt Q9NPH5). Kind of assay: compounds shifting NOX4 Amplex Red fluorescence – cell-based, HEK293-NOX4, tetracycline-induced, NOX inhibitor project, primary screen (AID 1160). To be noted: HEK293-NOX4, Amplex Red H2O2 fluorescence, 45 min; higher = more signal, called active from +8 up or from −8 down.
Assay [10] has as its target NADPH oxidase 5 (Homo sapiens) (UniProt Q96PH1). Description: compounds shifting NOX5 Amplex Red fluorescence – cell-based, HEK293-NOX5, NOX inhibitor project, primary screen (AID 1161). To be noted: HEK293-NOX5, ionomycin, 45 min, higher = more signal.
The nature of assay [11]: compound effects on lung adenocarcinoma cell viability – A549, calcein-AM fluorescence, 48 h, basal, profiling panel (AID 1162). Further: test concentration not given here. To be noted: higher = more signal.
Assay [12] in a line: compound effects on differentiated 3T3-L1 adipocyte viability – cell-based, 3T3-L1 adipocytes, calcein-AM fluorescence, 48 h, basal, profiling panel (AID 1163). Further: test concentration not given here. The following applies: 3T3-L1 adipocytes viability, higher = more signal.
Assay [13] is described as follows: compound effects on hepatocellular carcinoma cell viability – HepG2, calcein-AM fluorescence, 48 h, basal, profiling panel (AID 1164). Further: test concentration not given here. To be noted: higher = more signal.
Assay [14] in a line: compound effects on multiple myeloma cell viability – MM1S, calcein-AM fluorescence, 48 h, basal, profiling panel (AID 1165).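 Further: viability of MM1S multiple myeloma cells under basal unstimulated conditions; test concentration not given here.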 The following applies: higher = more signal.
Assay [15] is described as follows: calcein-AM signal in unstimulated myeloma cells – cell-based, calcein-AM fluorescence, 48 h, PK04 Diversity Set, profiling panel (AID 1166).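 Further: cells grown under basal conditions without added stimulus; test concentration not given here.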 To be noted: RPMI8226 myeloma viability, higher = more signal.
A short description of assay [16]: JC-1 mitochondrial signal, unstimulated HepG2 cells – cell-based, JC-1 fluorescence, 24 h, 100 nL compound, profiling panel (AID 1167). Further: test concentration not given here. To be noted: HepG2 mitochondrial potential, higher = more signal.
The nature of assay [17]: JC-1 mitochondrial signal, unstimulated adipocytes – cell-based, JC-1 fluorescence, 3T3-L1 adipocytes, 24 h, 100 nL compound, profiling panel (AID 1168). Further: test concentration not given here. The following applies: JC-1 mitochondrial fluorescence, higher = more signal, called active from +8 up or from −8 down.
Assay [18] is described as follows: JC-1 mitochondrial signal, unstimulated myeloma cells – cell-based, JC-1 fluorescence, RPMI8226, 24 h, 100 nL compound, profiling panel (AID 1169). Further: test concentration not given here. To be noted: JC-1 mitochondrial potential fluorescence, higher = more signal.
Assay [19] in a line: JC-1 mitochondrial signal, unstimulated MM1S myeloma – cell-based, JC-1 fluorescence, 24 h, 100 nL compound, profiling panel (AID 1170). Further: test concentration not given here. To be noted: MM1S mitochondrial potential, higher = more signal.
A short description of assay [20]: resazurin metabolic signal in A549 cells – cell-based, resazurin fluorescence, 24 h, PK04 Diversity Set, profiling panel (AID 1171). Further: test concentration not given here. To be noted: A549 viability, higher = more signal, called active from +8 up or from −8 down.

Active and inactive are the calls of the source.

Chain of NADPH oxidase 4 (Homo sapiens) (Q9NPH5 whole entry, looked up): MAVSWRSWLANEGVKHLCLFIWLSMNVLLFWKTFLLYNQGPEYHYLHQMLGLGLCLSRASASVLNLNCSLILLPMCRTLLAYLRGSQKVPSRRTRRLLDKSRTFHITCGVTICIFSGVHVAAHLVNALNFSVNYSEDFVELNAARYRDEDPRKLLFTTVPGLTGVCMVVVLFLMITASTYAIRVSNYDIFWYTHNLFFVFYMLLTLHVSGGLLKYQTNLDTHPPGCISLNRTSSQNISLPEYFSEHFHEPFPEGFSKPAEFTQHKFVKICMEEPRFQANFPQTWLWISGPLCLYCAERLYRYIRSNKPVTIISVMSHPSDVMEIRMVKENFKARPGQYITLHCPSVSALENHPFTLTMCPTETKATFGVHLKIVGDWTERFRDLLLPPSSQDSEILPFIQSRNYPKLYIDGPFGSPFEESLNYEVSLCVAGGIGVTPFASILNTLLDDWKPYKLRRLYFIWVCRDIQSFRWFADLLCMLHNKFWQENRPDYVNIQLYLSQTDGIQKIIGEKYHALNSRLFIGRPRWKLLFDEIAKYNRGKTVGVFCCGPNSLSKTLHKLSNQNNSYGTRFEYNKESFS
Chain of NADPH oxidase 2 (Homo sapiens) (P04839 whole entry, looked up): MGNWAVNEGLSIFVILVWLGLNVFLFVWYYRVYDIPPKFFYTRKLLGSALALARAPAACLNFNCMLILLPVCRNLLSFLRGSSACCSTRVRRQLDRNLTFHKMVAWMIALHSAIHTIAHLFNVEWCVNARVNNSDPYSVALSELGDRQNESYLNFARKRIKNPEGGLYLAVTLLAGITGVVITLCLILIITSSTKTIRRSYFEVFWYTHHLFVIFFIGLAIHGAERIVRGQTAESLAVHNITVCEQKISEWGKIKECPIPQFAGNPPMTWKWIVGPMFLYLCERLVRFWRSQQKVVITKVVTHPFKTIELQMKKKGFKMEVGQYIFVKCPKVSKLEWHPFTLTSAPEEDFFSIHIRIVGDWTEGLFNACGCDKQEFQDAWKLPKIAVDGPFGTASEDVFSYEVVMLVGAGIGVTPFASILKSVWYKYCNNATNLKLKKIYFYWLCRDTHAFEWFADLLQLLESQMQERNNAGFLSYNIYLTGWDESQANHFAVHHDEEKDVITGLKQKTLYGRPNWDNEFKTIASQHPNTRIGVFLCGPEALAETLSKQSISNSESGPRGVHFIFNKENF
Chain of NADPH oxidase 5 (Homo sapiens) (Q96PH1 whole entry, looked up): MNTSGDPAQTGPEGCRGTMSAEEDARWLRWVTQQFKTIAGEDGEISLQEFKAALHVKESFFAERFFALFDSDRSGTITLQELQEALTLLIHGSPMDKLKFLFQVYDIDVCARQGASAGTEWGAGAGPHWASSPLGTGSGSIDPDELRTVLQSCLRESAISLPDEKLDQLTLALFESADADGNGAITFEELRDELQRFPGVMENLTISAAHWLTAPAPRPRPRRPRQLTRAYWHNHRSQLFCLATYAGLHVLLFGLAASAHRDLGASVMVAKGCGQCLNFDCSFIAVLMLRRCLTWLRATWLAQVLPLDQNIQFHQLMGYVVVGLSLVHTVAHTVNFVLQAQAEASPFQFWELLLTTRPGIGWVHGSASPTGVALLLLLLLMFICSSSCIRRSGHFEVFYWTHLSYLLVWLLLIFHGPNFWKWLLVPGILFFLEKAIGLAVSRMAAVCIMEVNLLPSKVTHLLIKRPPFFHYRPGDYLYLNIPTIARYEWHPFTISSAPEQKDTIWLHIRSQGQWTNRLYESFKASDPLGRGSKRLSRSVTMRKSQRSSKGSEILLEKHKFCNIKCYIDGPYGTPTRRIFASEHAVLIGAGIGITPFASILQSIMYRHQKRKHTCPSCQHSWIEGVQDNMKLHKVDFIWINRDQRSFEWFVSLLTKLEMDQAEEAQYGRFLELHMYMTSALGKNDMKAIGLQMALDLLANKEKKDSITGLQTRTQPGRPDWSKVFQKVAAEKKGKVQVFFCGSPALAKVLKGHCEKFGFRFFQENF

As to `CC(CCC(=O)OC[C@H]1O[C@H](C#Cc2ccccc2)C=C[C@@H]1Oc1ccc(C)cc1)=NO[C@H](C)c1cn([C@H](CO)Cc2ccccc2)nn1`, the z-score in [1] is -0.757 (inactive); in assay [3], 14.6 (active); in [4], 2.79 (inactive); in assay [5], 1.47 (inactive); in assay [6], 1 (inactive); in [7], -1.01. Further, the z-score in assay [8] was -1.26 (inactive); in [9] it was 0.432 (inactive); in [10], 0.32; in [11], 0.122; in [12], -0.643; in assay [13], -0.34. Besides, the z-score was -3.06 in assay [14]; -3.97 in [15]; 0.0151 in [16]; -1.08 (inactive) in assay [17]; -0.712 in [18]; -0.547 in assay [19]. Besides, the z-score in [20] is 0.804 (inactive). Moreover, in assay [2], the composite z-score is -0.243.

Consider `CCOC(=O)[C@H](Cc1ccccc1)NC(=O)CCC1CC(OC(=O)NCCc2ccc(F)cc2)CC2(CCCC(COC(=O)NCCCN3CCCC3=O)O2)O1` (stereo not given in full), for which the z-score in assay [1] is 0.141 (inactive); in [3] it was -1.36 (inactive); in assay [4], -0.861 (inactive); in assay [5], -0.0494 (inactive); in assay [6], -0.445 (inactive); in [7], 0.94. Also, the z-score in assay [8] is -0.232 (inactive); in [9], 0.192 (inactive); in [10], -1.09; in [11], 1.57; in assay [12], -0.0501; in assay [13], 0.43. Also, the z-score in [14] was 0.356; in assay [15], -0.335; in [16], 0.668; in [17] it was -0.182 (inactive); in assay [18] it was 0.437; in [19] it was -1.09. For the same compound, the z-score in [20] is -0.972 (inactive). The same compound had a composite z-score in assay [2] of -0.105.

Take `CON=Cc1ccc(C(=O)N2[C@H](c3ccc(C)cc3)[C@@H](C)CC[C@H]2C(=O)OC)cc1`: the z-score is -0.134 (inactive) in assay [1]; 1.65 (inactive) in [3]; 1.25 (inactive) in assay [4]; 0.0014 (inactive) in assay [5]; 1.1 (inactive) in [6]; -0.0424 in [7]. Further, the z-score in [8] was -0.88 (inactive); in [9] it was -0.304 (inactive); in [10], -0.376; in assay [11] it was 0.281; in [12] it was 0.0609; in assay [13] it was -0.296. For the same compound, the z-score in assay [14] was 0.336; in assay [15], 0.0411; in [16], 0.129; in assay [17] it was 0.345 (inactive); in [18], 0.344; in [19], 1.07. In assay [20], the z-score was 1.03 (inactive). This compound showed a composite z-score in assay [2] of -0.147.

As for `CCCCC#C[C@@H]1C=C[C@H](OC(C)=O)[C@@H](COC(C)=O)O1`, the z-score in assay [1] was -0.656 (inactive); in assay [3], 0.604 (inactive); in assay [4], 0.364 (inactive); in [5], -0.89 (inactive); in assay [6] it was -0.0473 (inactive); in [7], -0.268. Also, the z-score was -2.78 (inactive) in assay [8]; 1.05 (inactive) in [9]; 2.02 in assay [10]; -0.0464 in [11]; -0.515 in [12]; -1.14 in assay [13]. Besides, the z-score in assay [14] is -3.37; in [15], -3.02; in assay [16], -1.24; in assay [17] it was 0.378 (inactive); in assay [18], -0.746; in assay [19], -2.22. Also, in assay [20], the z-score was 0.451 (inactive). Also, the composite z-score in assay [2] is -0.0111.

As for `O=C1[C@H]2[C@H]3[C@H](O)[C@H](O)CC(=NOCc4ccccc4)[C@@H]3CC[C@H]2C(=O)N1C[C@@H]1CCCO1`, the z-score in [1] is 0.516 (inactive); in assay [3], -0.132 (inactive); in assay [4], 0.141 (inactive); in assay [5] it was -0.335 (inactive); in assay [6], 0.305 (inactive); in assay [7], -0.0701. In addition, the z-score is 0.434 (inactive) in [8]; 0.531 (inactive) in assay [9]; 0.102 in assay [10]; -0.0287 in assay [11]; -0.444 in assay [12]; -0.581 in assay [13]. Further, the z-score is 0.229 in assay [14]; -0.812 in [15]; -1.01 in assay [16]; 0.577 (inactive) in [17]; -0.944 in assay [18]; -0.28 in [19]. The z-score in assay [20] was 0.232 (inactive). In assay [2], the composite z-score was -0.28.
